# TEAD-YAP inh: TEAD-YAP interaction inhibition; HEK-TIYL cells, TEAD-Gal4/YAP UAS-luciferase luminescence; inhibition, % at 9.12 µM; hit rate 1.4% among 640,000; AID 1259422; in the data active means inhibition above about 32%;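 further: 0% = median of test compound wells and 100% = reference inhibitor wells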
# MITF inh: blocks human microphthalmia-associated transcription factor; hit rate 0.91% among 650,000; inhibition, % at 2.6 µM; AlphaScreen MITF homodimerization, bead proximity signal; O75030; in the data active means inhibition above about 50%;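 further: 0% = vehicle wells with protein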
# GPR151 activ: activators of human GPR151; Q8TDV0; PathHunter beta-arrestin GPR151 cells, luminescence; activation, % at 11.2 µM; hit rate 1% among 650,000; AID 1508602; in the data active means activation above about 4.9%;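 further: 0% = median of compound wells and 100% = cells with positive control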
# FBW7 activator: human FBW7 E3 ligase activation, primary screen; hit rate 0.13% among 650,000; normalized activity (activation), % at 26.1 µM; AlphaScreen FBW7–phospho-cyclin E peptide binding, activator screen; AID 1259310; Q969H0; in the data active means normalized activity above about 1.9%;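 further: purified mutant Fbw7 with reduced substrate affinity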
# GPR151 confirm: confirmation of human GPR151 activators. shares compounds with GPR151 activ. GPR151 PathHunter beta-arrestin cells, luminescence, 90 min; % of EA-reagent control over plate median. activation, % at 11.2 µM. 6,700 tested, under 10 active. AID 1508609;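 active means mean percent activation across replicates above the confirmation screen cutoff of 4.91%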
# GPR119 counter: counter-screen for GPR151 activators: effect on human GPR119; shares compounds with GPR151 activ; GPR119 PathHunter beta-arrestin cells, luminescence, 90 min; 0 = compound-well median, 100 = enzyme-acceptor control; activation, % at 11.2 µM; hit rate 0.3% among 6,700; AID 1508611;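 active means mean percent activation in the counterscreen above 29.09%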;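 further: counterscreen on off-target GPR119 to flag nonselective hits from the GPR151 activator screen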
# Target sequence (Q8TDV5 whole entry, looked up): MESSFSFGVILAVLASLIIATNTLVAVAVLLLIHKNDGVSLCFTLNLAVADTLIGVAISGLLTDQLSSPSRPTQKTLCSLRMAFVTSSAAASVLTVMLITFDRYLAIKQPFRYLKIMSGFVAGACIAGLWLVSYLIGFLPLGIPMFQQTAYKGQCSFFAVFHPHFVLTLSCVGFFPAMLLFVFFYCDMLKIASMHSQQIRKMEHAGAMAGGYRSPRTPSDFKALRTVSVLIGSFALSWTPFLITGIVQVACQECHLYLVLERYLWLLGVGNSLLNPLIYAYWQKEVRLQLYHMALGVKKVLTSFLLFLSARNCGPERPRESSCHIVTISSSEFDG
# An asterisk follows results filed as active; x = no result shown; ! = a repeat was not active. In the library only some 3.4% were active in any assay of this set; here they are far more common.
SMILES,TEAD-YAP inh,MITF inh,GPR151 activ,FBW7 activator,GPR151 confirm,GPR119 counter
COc1ccc(S(=O)(=O)NNC(=O)Nc2ccc(Cl)cc2)cc1,-4,-5,8.3*,0,1,9
COc1ccc(C(=O)Nc2ccccc2)cc1S(=O)(=O)N1CCCc2ccccc21,19,32,-1,0,x,x
O=C(NCc1nc2ccccc2[nH]1)c1ccc2nc(Nc3ccc4ncccc4c3)sc2c1,-22,5,6.3*,0,1,-3
COc1ccc(C)cc1S(=O)(=O)Nc1ccc(C(N)=O)cc1,2,3,1,0,x,x
CCOc1ccc(-c2noc(CCC(=O)NC)n2)cc1OC,-15,-1,0,0,x,x
O=C(COC(=O)c1cccnc1)c1ccc(OC(=O)c2ccccc2)cc1,-40,6,-1,0,x,x
CC(=O)NS(=O)(=O)c1ccc(NC(=O)Nc2ccc(Cl)cc2)cc1,2,0,7.4*,0,-1,-3
CN1CCC(N(C)C(=O)NC2CC(=O)N(c3ccc4c(c3)OCCO4)C2)CC1 (centres undefined),0,0,0,0,x,x
Cc1cc(O)ccc1NC(=O)c1ccccc1,3,-8,-1,0,x,x
COC(=O)c1sc2cc([N+](=O)[O-])cc(Sc3ccccc3)c2c1-n1cccc1,-14,-11,5.7*,0,0,-8
O=C1COc2cc(S(=O)(=O)Nc3ccc(F)cc3)ccc2N1,-6,7,6.7*,0,1,0
O=C1COc2cc(S(=O)(=O)CCC(=O)N3CCCCCC3)ccc2N1,4,8,5.1*,0,1,-3
CS(=O)(=O)N(CC(=O)Nc1cccc(F)c1)Cc1ccccc1,23,12,6.3*,0,0,-1
Cc1cc(CNC(=S)Nc2ccc3c(c2)OCO3)nn1C,10,-25,0,0,x,x
CC1=NN(c2ccc(Br)cc2)C(=O)/C1=C/c1ccc(C)s1,3,-2,7.5*,0,1,2
O=C(Oc1cccc2cccnc12)c1ccc(F)cc1,-5,14,1,0,x,x
COc1ccc(-c2noc(CN(C)Cc3ccncc3C)n2)c(OC)c1OC,4,7,15*,0,0,10
CN1CCCN(C(=O)C2CC23CCN(Cc2cccn2-c2ccccn2)CC3)CC1 (centres undefined),-9,2,0,0,x,x
COc1ccc(N2CCN(C/C=C/c3ccccc3[N+](=O)[O-])CC2)cc1,3,15,0,0,x,x
COc1ccc(C(=O)N/C(=C\c2ccc3c(c2)OCO3)C(=O)NCCO)cc1,1,17,-1,0,x,x
CCOC(=O)c1ccc(NC(=O)Cn2nnc(C(=O)O)c2C(=O)O)cc1,4,10,-1,0,x,x
CCc1ccccc1NC(=O)c1ccc(N2CCc3ccccc3C2)c([N+](=O)[O-])c1,-3,2,-1,0,x,x
COc1ccc(/C=C(\C#N)c2nc3ccc(C)cc3[nH]2)cc1[N+](=O)[O-],11,13,0,0,x,x
COc1ccccc1OCc1nc2ccc(-c3cn[nH]c3)cc2c(=O)[nH]1,-4,19,0,0,x,x
CCN(C(=O)Cn1cnc2ccccc21)c1cccc2ccccc12,14,-1,1,0,x,x
SMILES,TEAD-YAP inh,MITF inh,GPR151 activ,FBW7 activator,GPR151 confirm,GPR119 counter
Nc1nc(NC2CCN(Cc3ccccc3)CC2)cc(-c2ccc(C(=O)NC3CC3)cc2)n1,3,20,-1,0,x,x
CO[C@H]1C[C@H](O[C@H]2[C@H](C)[C@@H](OC3O[C@H](C)C[C@H](N(C)C)[C@H]3OC(C)=O)[C@@H](C)C[C@]3(CO3)C(=O)[C@H](C)[C@@H](OC(C)=O)[C@@H](C)[C@@H](C)OC(=O)[C@@H]2C)O[C@@H](C)[C@@H]1OC(C)=O (some centres undefined),-3,11,6.3*!,0,1,-8
COCCCNS(=O)(=O)c1cc(Br)cc2c1N(C(C)=O)CC2,1,-5,0,0,x,x
Cc1nnc(NC(=O)CSc2nnc(CNC(=O)c3ccco3)n2-c2ccc([N+](=O)[O-])cc2)s1,10,6,0,0,x,x
CC1(C)Cc2c(sc3ncnc(NNC(=O)c4ccccc4)c23)CO1,6,-4,6.3*,0,0,2
COc1cccc(N2C(=O)NC(=O)/C(=C/c3ccc(O)c(O)c3)C2=O)c1,-3,-24,5.1*,0,1,5
O=C(Nc1ccc(-c2ccccc2)cc1)c1ccc(F)cc1,-22,-20,1,0,x,x
Cc1ncn(-c2ccc(Nc3ncc(Cl)c(-c4cn[nH]c4)n3)cc2)n1,7,-4,0,0,x,x
O=C(/C=C/c1ccccc1[N+](=O)[O-])N1CCCC1,-3,-1,1,0,x,x
CCOc1ccc(-c2cc(C)n3nc(C(=O)Nc4ccc(Cl)c(Cl)c4)cc3n2)cc1,-5,-3,0,0,x,x
Cc1cccc(N2C(=O)/C(=C/c3ccoc3)C(=O)NC2=S)c1,10,36,1,0,x,x
O=c1[nH]c2cc(Cl)c(Cl)cc2[nH]c1=O,-17,22,5.5*,0,-1,-4
O=C(CCC(=O)c1ccc(Br)cc1)Nc1cccnc1,-5,5,-1,0,x,x
COc1cc(OC)c(CN2CCC(N3CCCCC3)CC2)cc1Br,1,12,0,0,x,x
CN(C)c1ncc(CN2CCN(CCc3ccccc3)C(CCO)C2)s1 (centres undefined),10,10,9.8*,0,0,5
CCOc1ccccc1NC(=O)c1ccccc1NS(=O)(=O)c1ccccc1,2,-18,5.9*,0,2,13
Cc1cnc(C)c(NC2CCCCNC2=O)n1 (centres undefined),11,6,8.0*,0,2,0
CCc1ccc(N(C(=O)c2csnn2)C(C(=O)NC(C)(C)CC)c2ccncc2)cc1 (centres undefined),-8,10,22*,0,0,8
Nc1cccc(-c2nc3cc(S(=O)(=O)c4ccc5oc(-c6cccc(N)c6)nc5c4)ccc3o2)c1,6,9,2,0,x,x
Cc1ccccc1C1CC(=O)Nc2cc3c(cc21)OCO3 (centres undefined),6,11,6.0*,0,0,6
CC1=C(C(=O)OCCOC(C)C)C(c2cccc(Cl)c2Cl)C2=C(CCCC2=O)N1 (centres undefined),19,-20,-1,0,x,x
Cc1ccccc1OCCCC(=O)Nc1nc(-c2ccccc2)cs1,-1,-14,7.1*,0,-1,0
Cc1c(Cl)cccc1NC(=O)CC(C)S(=O)(=O)c1ccc2c(c1)SCC(=O)N2 (centres undefined),6,3,0,0,x,x
c1ccc(C2=NCCCO2)cc1,9,-22,10*,0,1,-6

# Screening data from PubChem.
